HEK293 cAMP ctrl: counter-screen for TSHR agonists: cAMP increase in parental HEK293; hit rate 2.5% among 73,000; AID 938; Potency, µM (highest dose often 57.1 µM), for the others: at the highest dose activation, actives largely listed as activators; parental HEK293 CNG cAMP sensor, membrane potential fluorescence; note: % of control where 0% means no effect; nearly all actives have a fitted effect of over 55% in size
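Parental HEK 293 cells stably expressing a cAMP-gated CNG channel were loaded with membrane potential dye containing 100 uM RO 20-1724 for 60 min. Compound added for 30 min; depolarization read as fluorescence intensity at 590 nm.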
Casp1 inh: blocks human caspase-1 allosterically or competitively; Caspase-1 enzyme, Ac-WEHD-AFC fluorogenic rate; hit rate 0.03% among 75,000; Potency, µM (doses to about 57.5 µM), for inactives: at the top dose activity change, negative = inhibition, actives largely listed as inhibitors; P29466;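 note: plate controls were vehicle for no effect and no substrate for full effect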
Target sequence (P29466 120-297 limits assumed): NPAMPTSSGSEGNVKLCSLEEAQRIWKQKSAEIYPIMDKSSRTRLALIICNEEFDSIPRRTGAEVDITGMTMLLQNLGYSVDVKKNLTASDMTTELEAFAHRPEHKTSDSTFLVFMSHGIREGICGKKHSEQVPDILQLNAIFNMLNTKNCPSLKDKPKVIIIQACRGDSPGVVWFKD
Target sequence (P29466 317-404 limits assumed): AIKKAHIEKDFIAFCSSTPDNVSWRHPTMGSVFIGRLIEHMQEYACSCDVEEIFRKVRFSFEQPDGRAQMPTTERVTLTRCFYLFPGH
TSHR agonist: TSH receptor (human) agonism | P16473 | HEK293-CNG-TSHR cells (CNG channel as cAMP sensor), membrane potential dye, cAMP | Potency, µM (titrated, usually from 57.1 µM), for the others: at the top dose activation, actives largely listed as activators | hit rate 0.48% among 73,000 | AID 926; active = well fitted activation curve with a large enough effect in the main read-out, with a control signal flat, not every such curve was filed as active; inconclusive = small, poorly fitted or top-dose-only effect, or a change in a side signal; inactive = no such curve, though single readings can be large or run the other way; % of control where 0% means no effect;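 note: the control signal comes from parental cells without the receptor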
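HEK 293 cells stably expressing TSHR and a modified CNG channel, with CNG-only parental cells as counterscreen, were preloaded 60 min at room temperature with membrane potential dye containing 100 uM RO 20-1724. Compound exposure was 30 min, and depolarization was read as fluorescence at 590 nm.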
Casp7 inh: allosteric or competitive inhibitors of human caspase-7 | hit rate 0.02% among 75,000 | recombinant caspase-7, Ac-DEVD-AFC fluorescence rate | Potency, µM (titrated, usually from 57.5 µM), for inactives: at the top dose activity change, negative = inhibition, hits mostly inhibitors; active = well fitted inhibition curve with a large enough effect in the main read-out, with a control signal flat, not every such curve was filed as active; inconclusive = small, poorly fitted or top-dose-only effect, or a change in a side signal; note: % of control where 0% means no effect
Target sequence (P55210 24-198 limits assumed): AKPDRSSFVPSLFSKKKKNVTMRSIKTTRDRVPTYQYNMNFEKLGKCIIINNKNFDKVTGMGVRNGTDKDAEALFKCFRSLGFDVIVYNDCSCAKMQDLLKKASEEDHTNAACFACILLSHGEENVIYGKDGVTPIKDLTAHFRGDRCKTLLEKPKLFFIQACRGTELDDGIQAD
Target sequence (P55210 207-303 limits assumed): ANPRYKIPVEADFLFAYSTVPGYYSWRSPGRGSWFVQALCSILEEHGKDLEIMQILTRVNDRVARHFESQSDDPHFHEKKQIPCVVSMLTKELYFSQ
The depositor's hits bear a star; ? = inconclusive; . = not tested or not shown; [ ] = remark or other dose. Rows were chosen to be rich in hits. Some 2.6% of all compounds tested hit in one or more screens of this group. Unless noted, calls come from the whole dose curve; as a rule, active = well fitted curve in the direction sought with a large enough effect; inconclusive = small, poorly fitted or top-dose-only effect, or another doubt; inactive = no such curve, though single readings can be large; an effect the other way counts as inactive or inconclusive. Potency is the fitted concentration of half-maximal effect.

SMILES | HEK293 cAMP ctrl | Casp1 inh | TSHR agonist | Casp7 inh
c1ccc(CSc2nnc(-c3cccs3)n2Cc2ccco2)cc1 | 25µM* | -2% | ? | -1%
Cc1cc(C(=O)OCC(=O)NCc2ccco2)c(C)n1-c1ccc(F)cc1 | 16µM* | -1% | ? | 5%
CC(=O)C(C)Oc1ccc2c3c(c(=O)oc2c1)CCCCC3 (stereo not given) | 16% | -6% | 25µM* | 2%
CCC(c1nnnn1Cc1ccco1)N(Cc1ccccc1OC)Cc1cc2cc(C)ccc2[nH]c1=O (stereo not given) | ? | -13% | ? | -11%
O=S(=O)(c1ccccc1)N1CCC2(CCCN(c3ccncc3)C2)CC1 | 20µM* | 0% | ? | -1%
CC(C)(C)NC(=O)C(c1ccco1)N(C(=O)c1csnn1)c1ccccc1 (stereo not given) | 6% | -1% | 12% | 0%
O=C(CSc1nc2ccccc2c(=O)n1-c1ccccc1)NCc1ccco1 | 25µM* | -2% | ? | 0%
CC1CCCC(NC(=O)COC(=O)Cc2cn3ccsc3n2)C1C (stereo not given) | 32µM* | -4% | ? | -12%
C=CCn1c(SCc2ccc(C#N)cc2)nnc1-c1cccc(OC)c1 | 3.2µM* | -1% | ? | 1%
CC(C)n1c(C(=O)OCC(=O)NCc2ccc3c(c2)OCO3)cc2occc21 | 16µM* | -7% | ? | -2%
CC(C)=CC1C(C(=O)Nc2ccc(Br)cn2)C1(C)C (stereo not given) | 25µM* | -4% | ? | 2%
Cc1ccc(-c2noc(C3CCCN(C(=O)c4c(F)cccc4F)C3)n2)cc1 (stereo not given) | 7.9µM* | -3% | ? | -1%
Cn1cccc1C(=O)N1CCC[C@@]2(CCN(Cc3cc(C(F)(F)F)cc(C(F)(F)F)c3)C2)C1 | 13µM* | -2% | ? | -2%
Clc1ccc(C(c2nnnn2C2CCCCC2)N(Cc2cccnc2)Cc2ccco2)cc1 (stereo not given) | 3.2µM* | 0% | ? | -1%
COC(=O)[C@@]1(Cc2ccccc2)[C@H]2c3cc(C(=O)N4CCCC4)n(CC4CC4)c3C[C@H]2CN1C(=O)c1ccccc1 | 2µM* | -4% | ? | -5%
N[C@H](Cc1ccc(O)c(I)c1)C(=O)O | 2% | . | -1% | .
N#Cc1nc(-c2cccs2)oc1N1CCN(c2ccccc2)CC1 | 20µM* | -6% | ? | -4%
COC(=O)[C@@]1(Cc2ccc(F)cc2)[C@H]2c3cc(C(=O)N(C)C)n(C)c3C[C@H]2CN1C(=O)c1ccccc1 | ? | -2% | ? | -3%
COc1ccc(OC)c(NC(=O)c2cc3sccc3n2C)c1 | 25µM* | -1% | ? | 1%
O=C1C=CC2=C3c4cc(O)c(O)cc4C[C@]3(O)COC2=C1 | . | -4% | . | -12%
Cn1cccc1C(=O)N1CCC2(CC1)CN(Cc1cc(C(F)(F)F)cc(C(F)(F)F)c1)C2 | 16µM* | -3% | ? | 0%
COC(=O)Cn1c(C(=O)N2CCCC2)cc2c1C[C@H]1CN(C(=O)c3ccccc3)[C@@](Cc3ccccc3)(C(=O)OC)[C@@H]21 | 20µM* | -3% | ? | -1%
COc1ccc(Cn2nnnc2C(C(C)C)N2CCN(c3ccccc3OC)CC2)cc1 (stereo not given) | 13µM* | -4% | ? | 6%
Cc1occc1-c1nnc(SCC(=O)NCCc2ccccc2)n1Cc1ccccc1 | 20µM* | -2% | ? | 1%
COc1ccc(C(c2nnnn2Cc2cccs2)N2CCN(c3ccccc3F)CC2)cc1 (stereo not given) | 20µM* | -5% | ? | 0%
SMILES | HEK293 cAMP ctrl | Casp1 inh | TSHR agonist | Casp7 inh
COc1ccc(-c2nc3cnc(N4CCOCC4)nc3n(-c3ccc(OC)cc3)c2=O)cc1 | 1% | . | -3% | ?
COc1ccc(C#CC2C=CC(OC(C)=O)C(COC(C)=O)O2)cc1 (stereo not given) | 6%[11.4 µM] | -1%[11.5 µM] | 3%[11.4 µM] | -5%[11.5 µM]
CSc1nsc(SCC(=O)N2CCc3ccccc32)n1 | 25µM* | -2% | ? | 0%
O=S(=O)(c1ccc2c(c1)OCCO2)N(Cc1ccc(F)cc1)Cc1nnc(-c2cccs2)o1 | 2µM* | -2% | ? | ?
C=COCC1CN2C(CCC(C)C2c2ccc(Br)cc2)C(=O)O1 (stereo not given) | ? | -2%[11.5 µM] | ? | -1%[11.5 µM]
COC(=O)[C@@]1(Cc2ccc(F)cc2)[C@H]2c3cc(C(=O)N(C)C)n(CCO)c3C[C@H]2CN1C(=O)c1ccccc1 | 11% | 0% | -4% | 2%
O=C(c1cc2c(s1)CCCC2)n1cccn1 | 11% | 1% | 4% | -3%
CC[C@H]1NC(=O)c2cc(S(N)(=O)=O)c(Cl)cc2N1 | 2%[25.6 µM] | -3%[25.7 µM] | -8%[25.6 µM] | 3%[25.7 µM]
O=C(C1CC1)N1CCc2cc(S(=O)(=O)NCC3COc4ccccc4O3)ccc21 (stereo not given) | ? | -4% | ? | 0%
Cc1cc(C(=O)NNCc2ccccc2)no1 | 0%[25.6 µM] | -2%[25.7 µM] | -1%[25.6 µM] | -1%[25.7 µM]
CC(C)N(Cc1nc(-c2ccc(Cl)cc2)no1)C(=O)CCC1CCCC1 | 20µM* | 1% | ? | -4%
COc1ccc(-c2cc(-c3ccccc3)nc(N3CCCC3)n2)cc1OC | 11%[11.4 µM] | . | 3.2µM* | ?
c1coc(CNc2ncnc3sc4c(c23)CCCCC4)c1 | 25µM* | -3% | ? | 2%[0.00368 µM]
COc1cccc(Cn2c(=O)c(-c3cccc(C#N)c3)nc3cnc(N4CCN(C)CC4)nc32)c1 | -78% | . | ? | ?
CCOc1ccc2[nH]c(=O)c(C(c3nnnn3C3CCCCC3)N3CCN(C)CC3)cc2c1 (stereo not given) | 8% | -4% | 3% | -3%
CCCC(=O)N(c1ccc(OCC)cc1)C1C=CS(=O)(=O)C1 (stereo not given) | 3.2µM* | 0% | ? | -2%
CN(CCC(=O)Nc1ccc2c(c1)OCO2)Cc1ccccc1 | 5% | 2% | -7%[11.4 µM] | -1%
COC(=O)c1cccc(CSc2nnc(-c3ccco3)n2-c2ccccc2)c1 | 20µM* | -1% | ? | -4%
Cc1cc(NC(=O)CSc2nc(C3CCCCC3)nc3ccccc23)no1 | 19% | -6% | -8% | -4%
Cc1ccc2[nH]c(=O)c(CN(Cc3nnnn3C3CCCC3)C3CCCCC3)cc2c1 | 24% | -10% | . | -8%
Cc1ccc(CNC(=O)C2c3ccccc3C(=O)N(C)C2c2c[nH]c3ccccc23)o1 (stereo not given) | 25µM* | -3% | ? | -1%
CCN1CCN(C(=O)c2cnn3c(C(F)F)cc(-c4ccc(C)cc4)nc23)CC1 | 16µM* | -11% | ? | -7%
Cc1occc1-c1nnc(SCC(=O)Nc2ccccc2N2CCCCC2)n1C | 32µM* | 0% | ? | -2%
O=C(NC1CCCCC1)C(c1ccco1)N(Cc1cccnc1)C(=O)C1COc2ccccc2O1 (stereo not given) | 16µM* | -4% | ? | 0%
CC(=O)Nc1nonc1-c1nc2ccccc2n1CC1CC1 | ? | 0% | ? | -1%

Screening results from PubChem.
